Source: PubChem BioAssay AID1159580 (chemical genetic matrix, 2015)
Where “and” joins values, the source holds several entries; their conditions need not be identical. Identical values can stand only once. About 2,000 (36%) of roughly 5,500 compounds were called active. Another 18% or so got no clear call; they are omitted. The list shows a part of the results. Values without a mark were called inactive. Rule as the data show it: active = normalized growth mostly below about 0.91 (no sharp cut-off); inconclusive = no clear call, values can overlap the other calls; inactive = mostly above about 0.92.

Assay: chemical genetic growth profiling, strain panel (AID 1159580);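 also: tested at 20 µM; growth read once vehicle control cultures reached saturation at 30 °C; 1 = growth at the plate median or of vehicle wells; lower values mean less growth of the strain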
Conditions: S. cerevisiae deletion strains, growth OD

Oc1ccc(/C=C/c2cc(O)cc(O)c2)cc1
normalized growth (locus YJR043C, strain POL32, stronger effect = lower value): 0.946
normalized growth (locus YJR066W, strain TOR1, stronger effect = lower value): 0.939
normalized growth (locus YJR075W, strain HOC1, stronger effect = lower value): 0.986 and 1.01
normalized growth (locus YKL009W, strain mrt4, stronger effect = lower value): 0.779 (active)
normalized growth (locus YKL068W, stronger effect = lower value): 0.977
normalized growth (locus YKL085W, strain MDH1 (second series), stronger effect = lower value): 0.982
normalized growth (locus YKL085W, strain MDH1, stronger effect = lower value): 0.982
normalized growth (locus YKL160W, strain elf1, stronger effect = lower value): 1
normalized growth (locus YKL190W, strain CNB1, stronger effect = lower value): 0.992
normalized growth (locus YKR001C, strain vps1, stronger effect = lower value): 0.692 (active)
normalized growth (locus YKR026C, strain gcn3, stronger effect = lower value): 0.991
normalized growth (locus YKR091W, strain srl3, stronger effect = lower value): 0.995
normalized growth (locus YLL001W, strain dnm1, stronger effect = lower value): 1.01
normalized growth (locus YLL026W, stronger effect = lower value): 0.99
normalized growth (locus YLL041C, strain sdh2, stronger effect = lower value): 0.991
normalized growth (locus YLR027C, strain aat2, stronger effect = lower value): 0.994
normalized growth (locus YLR039C, strain RIC1, stronger effect = lower value): 0.87
normalized growth (locus YLR058C, strain SHM2, stronger effect = lower value): 0.972
normalized growth (locus YLR102C, strain apc9, stronger effect = lower value): 0.997
normalized growth (locus YLR113W, strain HOG1, stronger effect = lower value): 1.04
normalized growth (locus YLR221C, strain rsa3, stronger effect = lower value): 0.972
normalized growth (locus YLR258W, strain gsy2, stronger effect = lower value): 0.986
normalized growth (locus YLR262C, strain YPT6 (second series), stronger effect = lower value): 0.822 (active)
normalized growth (locus YLR262C, strain YPT6, stronger effect = lower value): 0.877
normalized growth (locus YLR268W, strain sec22, stronger effect = lower value): 0.894
normalized growth (locus YLR320W, strain mms22, stronger effect = lower value): 0.971
normalized growth (locus YLR330W, strain CHS5, stronger effect = lower value): 0.998
normalized growth (locus YLR342W, strain FKS1 (second series), stronger effect = lower value): 0.946
normalized growth (locus YLR342W, strain FKS1, stronger effect = lower value): 0.993
normalized growth (locus YLR357W, strain rsc2, stronger effect = lower value): 0.976
normalized growth (locus YLR370C, strain arc18, stronger effect = lower value): 1.01
normalized growth (locus YLR371W, strain rom2, stronger effect = lower value): 0.766 (active)
normalized growth (locus YLR384C, strain iki3, stronger effect = lower value): 0.996
normalized growth (locus YLR418C, strain cdc73, stronger effect = lower value): 0.686 (active)
normalized growth (locus YML016C, strain PPZ1, stronger effect = lower value): 0.993
normalized growth (locus YML032C, strain rad52, stronger effect = lower value): 0.938
normalized growth (locus YML120C, strain ndi1, stronger effect = lower value): 0.956
normalized growth (locus YML124C, strain tub3, stronger effect = lower value): 0.993
normalized growth (locus YMR058W, strain fet3, stronger effect = lower value): 0.975
normalized growth (locus YMR078C, strain ctf18, stronger effect = lower value): 0.96
normalized growth (locus YMR125W, strain sto1, stronger effect = lower value): 0.999
normalized growth (locus YMR129W, stronger effect = lower value): 0.996
normalized growth (locus YMR205C, strain PFK2, stronger effect = lower value): 0.976
normalized growth (locus YMR223W, strain ubp8, stronger effect = lower value): 0.923
normalized growth (locus YMR231W, strain pep5, stronger effect = lower value): 1
normalized growth (locus YMR263W, strain SAP30, stronger effect = lower value): 0.997
normalized growth (locus YMR307W, strain GAS1, stronger effect = lower value): 0.538 (active)
normalized growth (locus YNL067W, strain RPL9B, stronger effect = lower value): 0.979
normalized growth (locus YNL071W, strain lat1, stronger effect = lower value): 0.988
normalized growth (locus YNL175C, strain NOP13, stronger effect = lower value): 0.958
normalized growth (locus YNL183C, strain NPR1, stronger effect = lower value): 0.962
normalized growth (locus YNL197C, strain WHI3, stronger effect = lower value): 0.966
normalized growth (locus YNL209W, strain ssb2, stronger effect = lower value): 0.979
normalized growth (locus YNL224C, strain SQS1, stronger effect = lower value): 0.974
normalized growth (locus YNL233W, strain BNI4, stronger effect = lower value): 0.924
normalized growth (locus YNL248C, strain rpa49, stronger effect = lower value): 0.983
normalized growth (locus YNL250W, strain rad50, stronger effect = lower value): 0.971
normalized growth (locus YNL271C, strain bni1, stronger effect = lower value): 0.951
normalized growth (locus YNL298W, strain CLA4, stronger effect = lower value): 0.92
normalized growth (locus YNL307C, strain MCK1, stronger effect = lower value): 0.99
normalized growth (locus YNL322C, strain KRE1 (second series), stronger effect = lower value): 0.998
normalized growth (locus YNR049C, strain mso1, stronger effect = lower value): 1.01
normalized growth (locus YNR052C, strain pop2, stronger effect = lower value): 0.833 (active)
normalized growth (locus YOL012C, strain htz1): 0.774
normalized growth (locus YOL147C, strain pex11, stronger effect = lower value): 0.926 (active)
normalized growth (locus YOR001W, strain rrp6, stronger effect = lower value): 0.985
normalized growth (locus YOR061W, strain CKA2, stronger effect = lower value): 0.995
normalized growth (locus YOR069W, strain VPS5, stronger effect = lower value): 0.998
normalized growth (locus YOR070C, strain gyp1, stronger effect = lower value): 0.986
normalized growth (locus YOR080W, strain dia2, stronger effect = lower value): 0.994
normalized growth (locus YOR083W, strain WHI5 (second series), stronger effect = lower value): 0.98
normalized growth (locus YOR083W, strain WHI5, stronger effect = lower value): 0.965
normalized growth (locus YOR106W, strain vam3, stronger effect = lower value): 0.982
normalized growth (locus YOR136W, strain idh2, stronger effect = lower value): 0.965
normalized growth (locus YOR144C, strain elg1, stronger effect = lower value): 0.963
normalized growth (locus YOR184W, strain ser1, stronger effect = lower value): 0.729 (active)
normalized growth (locus YOR231W, strain MKK1, stronger effect = lower value): 0.98
normalized growth (locus YOR265W, strain rbl2, stronger effect = lower value): 0.985
normalized growth (locus YOR270C, strain vph1, stronger effect = lower value): 0.963
normalized growth (locus YOR290C, strain snf2, stronger effect = lower value): 0.95
normalized growth (locus YOR316C, strain cot1, stronger effect = lower value): 0.982
normalized growth (locus YPL051W, strain arl3, stronger effect = lower value): 0.983
normalized growth (locus YPL055C, strain LGE1, stronger effect = lower value): 0.894
normalized growth (locus YPL078C, strain atp4, stronger effect = lower value): 0.994
normalized growth (locus YPL106C, strain sse1, stronger effect = lower value): 1.02
normalized growth (locus YPL240C, strain hsp82, stronger effect = lower value): 0.988
normalized growth (locus YPL241C, strain CIN2, stronger effect = lower value): 0.985
normalized growth (locus YPL256C, strain CLN2, stronger effect = lower value): 0.975
normalized growth (locus YPR119W, strain clb2, stronger effect = lower value): 0.981
normalized growth (locus YPR141C, strain kar3, stronger effect = lower value): 0.973
normalized growth (locus YPR163C, strain tif3, stronger effect = lower value): 0.909 (active)
normalized growth (locus YPR167C, strain met16, stronger effect = lower value): 0.978
normalized growth (strain wtn01, stronger effect = lower value): 0.895 (active)
